Measurements taken from ChEMBL document CHEMBL1157539, “Thousands of chemical starting points for antimalarial lead identification” (Nature, 2010).

Legend:
Type in all cases: functional
Plasmodium falciparum [1] = test: GSK_TCMDC: Inhibition of Plasmodium falciparum 3D7 in whole red blood cells, using parasite LDH activity as an index of growth. Test compounds present at 2uM
Plasmodium falciparum [2] = test: GSK_TCMDC: Inhibition of Plasmodium falciparum Dd2 in whole red blood cells, using parasite LDH activity as an index of growth. Test compounds present at 2uM
HepG2 = test: GSK_TCMDC: Percent inhibition of human HepG2 cell line. Test compounds present at 10uM.

SMILES | Inhibition (Plasmodium falciparum [1]) [%] | Inhibition (Plasmodium falciparum [2]) [%] | Inhibition (HepG2) [%]
Br.c1ccc(-c2ccc(-c3csc(Nc4ccncc4)n3)cc2)cc1 | 100 | 97 | 30
O=C(O)C(F)(F)F.O=S(=O)(NCCN1CCCC1)c1ccc(-c2cccc(CNCc3ccc(F)cc3)c2)cc1F | 97 | 36 | 43
N#Cc1ccc(N(CCNS(=O)(=O)c2cc(Br)c(Cl)s2)Cc2ccccc2C(F)(F)F)cc1C(F)(F)F | 92 | 57 | 3
CCCC(C)Nc1nc(C)cc(N[C@@H](Cc2ccccc2)C(=O)Nc2ccccc2)n1.O=C(O)C(F)(F)F (some centres undefined) | 100 | 67 | 50
CCN(CC)c1ccccc1CNC(=O)c1cc(Cl)c(N)cc1OC | 97 | 94 | 6
O=C(C=Cc1ccc(Cl)c(Cl)c1)NCCCCCN1CCC(CCCNC(=O)/C=C/c2ccccc2)CC1 | 96 | 33 | 50
CCN(CC)CCOc1ccc(Nc2ncc3cc(-c4c(Cl)cccc4Cl)c(=O)n(C)c3n2)cc1 [PD-0166285] | 90 | 91 | 72
CC(C)Nc1nc(NC2CCCCC2)nc(N2CCCCCCC2)n1 | 86 | 96 | 13
CC(C)CNCc1ccc(-c2cccc(CNc3ccc4ncccc4c3)c2)cc1.O=C(O)C(F)(F)F | 96 | 31 | 29
COc1cc2nc(C)nc(Nc3cccc(Br)c3)c2cc1OC.Cl | 100 | 82 | 0
CC(CN(C)C)C(=O)Nc1ccc(-c2cccc(-c3nc4cc(C(F)(F)F)ccc4[nH]3)c2)cc1 (centres undefined) | 100 | 85 | 30
Nc1c(Cl)cc(C(O)CNCCCCCOCCc2ccc3ccccc3n2)cc1Cl.O=C(O)/C=C/C(=O)O (centres undefined) | 98 | 97 | 9
O=C(Nc1cccc(CN2CCCN(Cc3ccc(O)cc3)CC2)c1)c1cc(F)cc(F)c1.O=C(O)C(F)(F)F | 100 | 13 | 15
Cc1cc(NCCC(=O)NCCOc2ccccc2)nc(Nc2ccccc2)n1.O=C(O)C(F)(F)F | 94 | 55 | 26
Cc1cc(N2CCCC2)nc(Nc2ccc(NC(=O)Cc3ccccc3)cc2)n1 | 100 | 72 | 71
CCNc1cc(C(=O)N[C@@H](Cc2ccccc2)[C@H](O)CNCc2ccc3c(c2)OCCO3)cc(N2CCCCS2(=O)=O)c1.O=CO | 95 | 45 | 0
CC(=O)Nc1ccc(CN2CCC(NC(=O)c3ccc(-c4cccc(C(F)(F)F)c4)s3)CC2)cc1.O=C(O)C(F)(F)F | 100 | 16 | 35
COCc1cc(C)nc2sc(C(=O)Nc3cc(C(C)(C)C)ccc3O)c(N)c12 | 85 | 57 | 0
Cl.FC(F)(F)c1cc(CNCCCNc2nc3ccncc3[nH]2)ccc1Cl | 99 | 15 | 11
Cc1cccc2nc(-c3cccc(-c4cccc(C(=O)NCCN5CCCC5)c4)c3)[nH]c12 | 100 | 75 | 21
O.O=C1C([N+](=O)[O-])=C(O)c2c(F)cccc21 | 95 | 13 | 9
Cl.c1ccc2c(Nc3ccc(Oc4ccc(Nc5c6ccccc6nc6ccccc56)cc4)cc3)c3ccccc3nc2c1 | 100 | 99 | 21
Cc1cccc2nc(-c3cccc(-c4ccc(NC(=O)C(C)CN(C)C)cc4)c3)[nH]c12 (centres undefined) | 100 | 100 | 29
COc1c(C2CCN(CCCCNC(=O)c3ccc(-c4ccc(C#N)cc4)cc3)CC2)cc(Cl)c2c1CCCC2 | 93 | 59 | 45

SMILES | Inhibition (Plasmodium falciparum [1]) [%] | Inhibition (Plasmodium falciparum [2]) [%] | Inhibition (HepG2) [%]
COc1cc2ncnc(NCCc3ccccc3Cl)c2cc1OC | 88 | 11 | 0
Cl.O=C(Nc1ccc(NC2=NCCN2)cc1)Nc1ccc(NC2=NCCN2)cc1 | 88 | 72 | 0
Cc1cccc2nc(-c3cccc(-c4cccc(C(=O)N5CCCCC5CN5CCC(O)C5)c4)c3)[nH]c12 (centres undefined) | 89 | 71 | 19
CC(=O)Nc1ccc(C(=O)NC2CCN(c3ccnc4cc(Cl)ccc34)C2)cc1.O=C(O)C(F)(F)F (centres undefined) | 100 | 100 | 1
Cc1noc(C)c1CN1CCCN(c2ccc3c(c2)CCN(Cc2ccc(-c4ncc[nH]4)cc2)CC3)CC1 | 98 | 39 | 1
O=C(/C=C/c1ccc(Cl)c(Cl)c1)NCCCCCN1CCC(NC(=S)Nc2ccc(Cl)cc2Cl)CC1 | 99 | 47 | 53
COCCNCc1nc(-c2ccc3c(Nc4ccc(F)c(O)c4)ccnc3c2)cs1 | 100 | 99 | 0
CN(C)C(=O)c1ccc(CN(Cc2cccc(OC(C)(C)C)c2)Cc2ccc3c(c2)OCCO3)cc1 | 96 | 96 | 0
COc1ccc(CNC(=O)NC2CCN(c3ccnc(Nc4ccc(F)cc4)n3)C2)cc1 (centres undefined) | 91 | 78 | 4
S=C(NCCCCCN1CCC(c2c[nH]c3ccccc23)CC1)Nc1cccc(I)c1 | 99 | 14 | 69
O=C(O)C(F)(F)F.O=S(=O)(NC1CCN(c2ccnc3cc(Cl)ccc23)C1)c1cccc(F)c1 (centres undefined) | 98 | 88 | 19
NCc1ccc(CNCc2cccc(-c3cccc(-c4nc5ccccc5[nH]4)c3)c2)cc1.O=C(O)C(F)(F)F | 100 | 11 | 7
CCN(CC)c1ccc2nc(N)nc(N)c2c1Cl.Cl | 92 | 1 | 62
Nc1cccc(CNCc2cccc(-c3cccc(-c4nc5cc(C(F)(F)F)ccc5[nH]4)c3)c2)c1.O=C(O)C(F)(F)F | 100 | 96 | 8
Cc1cccc2nc(-c3ccc(-c4cccc(CNCc5cccc(N)c5)c4)s3)[nH]c12.O=C(O)C(F)(F)F | 100 | 85 | 15
O=C(COc1ccccc1)Nn1cnc2ccccc21 | 91 | 0 | 2
Cc1ccc(C)c(S(=O)(=O)NCC2CCN(Cc3ccc(O)cc3)CC2)c1.O=C(O)C(F)(F)F | 87 | 57 | 16
O=C(/C=C/c1ccc(Cl)c(Cl)c1)N1CCC(CCN2CCc3[nH]c4ccccc4c3C2)CC1.O=C(O)C(F)(F)F | 96 | 0 | 22
CON(C)C(=O)[C@@H](CCCCNC(=O)OCc1ccccc1)NC(=O)OC(C)(C)C | 98 | 0 | 5
O=c1cc(NCCC(CNCCc2ccccc2)NCc2cc(Br)cc(Br)c2)[nH]c2ccccc12 (centres undefined) | 98 | 47 | 3
O=C(NC1CCN(Cc2ccccc2)CC1)c1cccc(-c2cc3cc(Cl)c(Cl)cc3[nH]2)c1.O=C(O)C(F)(F)F | 100 | 86 | 15
CCCCC([C@@H](Cc1ccc2ccccc2c1)C(=O)N[C@H](C(=O)NC)C(C)(C)C)N(O)C=O (some centres undefined) | 100 | 97 | 0
CC(=O)Nc1ccc(OCCCCN(Cc2ccccc2C(F)(F)F)c2ccc(C#N)c(C(F)(F)F)c2)c(Cl)c1 | 98 | 71 | 0
Cc1c(CNCCCNc2nc3cscc3[nH]2)sc(C(F)F)c1Br.Cl | 99 | 11 | 1
